# Screen size: about 69,000 compounds; about 8,600 (12%) showed an effect of 50% or more. Only a selection was taken, and strong results are over-represented in it overall.
# System: Plasmodium berghei
# Assay: Screen against P. berghei liver stage (PbLuc), transformed with Luciferase, at 10uM
# Type: functional, HepG2
# Details: tested at 10 uM
row,SMILES,INHIBITION
1,N#Cc1ccccc1OCCN1CCN(C(=O)C2CCCC2)CC1,65.6%
2,CN1CC(=O)N(c2cccc(F)c2)CC12CCN(CC1CCOCC1)C2 (stereo not drawn),-4.23%
3,CCOC(=O)C(C)NC(=O)N1CCN(c2nc3ccccc3n2C)CC1 (stereo not drawn),45%
4,Cc1ccc(CN(CCCn2ccnc2)Cc2[nH]cnc2C)s1,9.93%
5,CC(NCCCc1cnn(C)c1)c1ccc(Br)s1 (stereo not drawn),45.7%
6,O=C(c1ncccn1)N1C[C@H]2CCC[C@@]2(COc2ccccn2)C1,-15.1%
7,Cn1c(=O)oc2cc(Nc3ncc(C#N)cc3Cl)ccc21,58.9%
8,CC(C)(CNC(=O)C1CCCN(C(N)=O)C1)c1cccc(Cl)c1 (stereo not drawn),21.5%
9,Cn1cc(C(=O)NCc2cn3c(n2)CN(Cc2ccncc2)CC3)cn1,-4.88%
10,CC(C)c1csc(C2CCCN(C(=O)Cn3ccccc3=O)C2)n1 (stereo not drawn),9.25%
11,CNc1ncccc1CN1CCN(c2cc(NC3CC3)nc(N)n2)CC1,5.11%
12,CN1CCOC(CNCc2coc(-c3cccc(F)c3)n2)C1 (stereo not drawn),57.8%
13,Cc1nc(C(C)(C)NC(=O)Nc2cccc(C#N)c2)no1,-4.74%
14,Cc1ccc(C(=O)N2CCC3(CC2)COC(COc2ccccn2)C3)o1 (stereo not drawn),-9.1%
15,Cn1cc(S(=O)(=O)NCC(C)(O)c2ccsc2)cn1 (stereo not drawn),16.3%
16,Cc1nc(C)c(CC(=O)N2C[C@@H]3CC[C@H]2CN(c2cnccn2)C3)s1,-102%
17,O=C(C1SCCc2ccccc21)N1CCC(O)CC1 (stereo not drawn),50.8%
18,Cc1cccc(NC(=O)c2cnc(C3CCCNC3)cn2)n1 (stereo not drawn),10.4%
19,COc1cc(OC)c(C2SCC(=O)Nc3n[nH]cc32)cc1OC (stereo not drawn),26.8%
20,CO[C@H]1CCN(Cc2ccccn2)[C@@H]2CN(Cc3ccco3)C[C@H]12,-11.1%
21,O=C(CC1CC1)N1C[C@@H]2CN(c3ccccc3)C(=O)[C@@H]2C1,-15.9%
22,Cc1cc(CN2CCC(CNS(=O)(=O)c3ccccc3Cl)CC2)c(C)o1,30.7%
23,CC(C)c1noc(CN2CCC(C3CCCCCN3S(C)(=O)=O)CC2)n1 (stereo not drawn),34%
24,COCCN1CCc2c(cnc(-c3ccccc3)c2C(=O)O)C1,36.4%
25,Cc1nc([C@H]2C[C@@H]3CCN(Cc4scnc4C)C[C@H]3O2)no1,88%
26,COc1cc2c(c(OC)c1OC)CCN(CCn1nc(C)cc1C)CC2,36.3%
27,CSCc1cccc(S(=O)(=O)N2CCCC2)c1,33.3%
28,COCCN1CCC(CNC(=O)c2cc(C)cc(C)c2)C1 (stereo not drawn),58.3%
